This note sets out measurements from the supplement of paper PMC7858590.

“And” between values parts separate entries of the source, which are not always exact repeats. Equal values may be shown once. ± gives the standard deviation of the averaged measurements. Whole data set: some 3,800 compounds, median “cell shape (eccentricity) Z-score vs DMSO control” near 1.1, cut for the lowest 2% near -4.7. The entries come from a sample that favours the lowest values as a whole.

The subject of this experiment is human monocyte-derived macrophages (M0). Description: cell shape (eccentricity) Z-score vs DMSO control; higher = more elongated, M2-like morphology. The conditions noted are these: 20 µM; 24 h; macrophage state: M0 (M-CSF). The method, then: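 Primary human monocyte-derived macrophages (M-CSF differentiated, pooled from 4 donors, 5000 cells/well in 384-well plates) were treated with each compound at 20 uM for 24 h, then fixed and stained with phalloidin/DAPI and imaged on an Opera Phenix (6 fields, about 1000 cells/well). Cell eccentricity was measured with CellProfiler, and a Z-score (t-test) was computed against 4 DMSO control wells in the same row. Negative values mean round (M1-like) cells and positive values mean elongated (M2-like) cells; the paper's hit cutoffs are Z <= -4 (M1) and Z >= 6 (M2). Scale: negative = round, M1-like.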
`Cc1cc(=O)oc2c(O)c(O)ccc12`: the “cell shape (Z-score)” value was 1.41.

Turning to `CC(=O)O[C@@H]1CC2C(C)(C)C(=O)C3OC3[C@]2(C)C2CC[C@@]3(C)[C@H](c4ccoc4)OC(=O)C4OC43[C@@]21C` (some centres undefined), the “cell shape (Z-score)” value is -1.17. As to `COC(=O)C(CCCNC(=N)N)NC(=O)CCCc1c(-c2ccccc2)[nH]c2c(F)cc(F)cc12` (centres undefined), the “cell shape (Z-score)” value was 6.11. Next, `C=C1C(=O)O[C@@H]2/C=C(\C)CC/C=C(\C)CC[C@@H]12`: -1.08; `Nc1cc(-c2ccncc2)c[nH]c1=O`: 0.0533; `COc1ccc(C(=O)/C=C/c2ccccc2)cc1`: 3.14. Regarding `CC[N+](CC)(CC(=O)Nc1c(C)cccc1C)Cc1ccccc1`, the “cell shape (Z-score)” value is 1.74. With `Cc1ccc2ccc3ccc(C)nc3c2n1`, the “cell shape (Z-score)” value is 3.48. As for `COC(CCc1ccc(O)c(O)c1)CC(=O)CCc1ccc(O)c(O)c1` (centres undefined), the “cell shape (Z-score)” value is 1.18. As to `COc1ccc(/C=C/C(=O)c2ccc(O)cc2O)cc1`, the “cell shape (Z-score)” value was -5.34. Next, `CN(C)CCCN1c2ccccc2CCc2ccc(Cl)cc21`: 1.86. The figure for `COc1cc2c(c(O)c1OC)C(=O)CC(c1ccc(O)cc1)O2` (centres undefined) is 0.892; for `O=C1c2ccccc2CCC1CNCCc1ccc(O)cc1` (centres undefined) it is 2.69; for `OC1(c2ccc(Cl)c(C(F)(F)F)c2)CCN(CCCC(c2ccc(F)cc2)c2ccc(F)cc2)CC1` it is -6.96. The figure for `CC1OC(OC2C(O[C@H]3OC[C@](O)(CO)[C@H]3O)COC(O[C@@H]3[C@@H](O)[C@@H](O)[C@H](OC4C(OC(=O)[C@]56CCC(C)(C)CC5C5=CCC7[C@@]8(C)C[C@H](O)[C@H](OC9OC(CO)C(O)C(O)C9O)[C@@](C)(CO)C8[C@H](O)C[C@@]7(C)[C@]5(C)CC6)OCC(O)C4O)O[C@H]3C)C2O)C(O)C(O)C1O` (some centres undefined) is -5.84; for `CO[C@@]12[C@H](COC(N)=O)C3=C(C(=O)C(C)=C(N)C3=O)N1C[C@@H]1N[C@@H]12` it is -1.43 ± 4; for `C=C(COC(=O)C(C)C)C1Oc2cc(C(C)=O)ccc2C1OC(=O)C(C)C` (centres undefined) it is 1.56.

For the molecule `Cc1cc(O)c2c(c1)C(=O)C1=C(C2=O)C(O)C(O)C(O)C1O` (centres undefined), the “cell shape (Z-score)” value is -13.9. On to `O=C(O)/C=C/c1ccccc1O[C@@H]1O[C@H](CO)[C@@H](O)[C@H](O)[C@H]1O`, for which the “cell shape (Z-score)” value was 1.56. Next, `COc1ccc(-c2oc3c(CC=C(C)C)c(O[C@@H]4O[C@H](CO)[C@@H](O)[C@H](O)[C@H]4O)cc(O)c3c(=O)c2O[C@@H]2O[C@@H](C)[C@H](O)[C@@H](O)[C@H]2O)cc1`: -2.65.

As to `COc1cc(C)c2c(=O)cc(-c3ccccc3)oc2c1`, the “cell shape (Z-score)” value turned out to be 1.41. The figure for `CC(=O)O[C@@H]1[C@@H](O)[C@H](C)O[C@@H](Oc2c(-c3ccc(O)cc3)oc3cc(O[C@@H]4O[C@@H](C)[C@H](O)[C@@H](O)[C@H]4O)cc(O)c3c2=O)[C@@H]1O` is 1.24; for `COc1ccc(S(=O)(=O)N(C(C)=O)c2ccccc2/C=C/c2cc[n+]([O-])cc2)cc1` it is -4.1. `COc1cc(O[C@@H]2O[C@H](CO[C@H]3OC[C@](O)(CO)[C@H]3O)[C@@H](O)[C@H](O)[C@H]2O)cc(OC)c1OC`: the “cell shape (Z-score)” value is 1.07. `CCCCc1ccc2[nH]c(NC(=O)OC)nc2c1`: the “cell shape (Z-score)” value was -5.71 and -2.34. The figure for `CC(=O)O[C@@H]1[C@@H](O)[C@H](C)O[C@@H](O[C@H]2[C@@H]3C=CO[C@@H](O[C@@H]4O[C@H](CO)[C@@H](O)[C@H](O)[C@H]4O)[C@@H]3[C@@]3(CO)O[C@@H]23)[C@@H]1OC(=O)/C=C/c1ccc(O)cc1` is -0.936 ± 2.8; for `CC1(C)CC[C@@]2(C(=O)O[C@@H]3O[C@H](CO)[C@@H](O)[C@H](O)[C@H]3O)C(C1)C1=CCC3[C@@]4(C)CC[C@@H](O[C@@H]5O[C@H](CO)[C@@H](O)[C@H](O)[C@H]5O[C@@H]5O[C@H](CO)[C@@H](O)[C@H](O)[C@H]5O)C(C)(C)C4CC[C@@]3(C)[C@]1(C)C[C@H]2O` (some centres undefined) it is 0.124 ± 0.97. The figure for `COC(=O)Nc1nc2cc(SC(C)C)ccc2[nH]1` is -4.88 ± 0.16; for `COC(=O)Nc1nc2cc(Sc3ccccc3)ccc2[nH]1` it is -2.59 ± 3.9. For the molecule `Cc1cc(N2CCCCC2)nc2ccccc12`, the “cell shape (Z-score)” value was found to be 0.281. As for `CC1(C)CC[C@]2(C(=O)O)CC[C@]3(C)C(=CCC4[C@@]5(C)CC[C@H](O[C@@H]6OC[C@H](O)[C@H](O)[C@H]6O)[C@@](C)(CO)C5CC[C@]43C)C2C1` (some centres undefined), the “cell shape (Z-score)” value is -2.37. Turning to `Cc1oc(=O)oc1CN1CCN(c2cc3c(cc2F)c(=O)c(C(=O)O)c2n3C(C)S2)CC1` (centres undefined), the “cell shape (Z-score)” value was -5.14. The figure for `C=C1C(=O)O[C@H]2C1CCC(C)=C1C(=O)C=C(C)[C@@H]12` (some centres undefined) is -3.7. Regarding `CCC1(c2ncc[nH]2)Cc2ccccc2O1` (centres undefined), the “cell shape (Z-score)” value was 1.92. Next, `CCCCCCCCC(=O)NCc1cc(OC)c(O)cc1I`: 0.93; `CCC[C@@H]1C[C@@H](C(=O)NC(C(C)Cl)C2O[C@H](SC)[C@H](O)[C@@H](O)[C@H]2O)N(C)C1` (some centres undefined): 3.16.

Turning to `COCCCCC(=NOCCN)c1ccc(C(F)(F)F)cc1`, the “cell shape (Z-score)” value is -14.7.

As to `COc1c2c(cc3occ(-c4ccc5c(c4)OCO5)c(=O)c13)OC(C)(C)C=C2`, the “cell shape (Z-score)” value stood at 1.71. Next, `C/C=C/C#CC#C[C@@H](O[C@@H]1O[C@H](CO)[C@@H](O)[C@H](O)[C@H]1O)[C@H](O)/C=C/CCCO`: -5.71; `CC(=O)OCC(=O)[C@@]1(O)CCC2C3C[C@H](C)C4=CC(=O)C=CC4(C)C3[C@@H](O)CC21C` (some centres undefined): -2.52; `C[C@@H]1O[C@@H](O[C@H]2[C@H](OC(=O)[C@]34CCC(C)(C)C[C@H]3C3=CCC5[C@@]6(C)C[C@H](O)[C@H](O[C@@H]7O[C@H](CO)[C@@H](O)[C@H](O)[C@H]7O)[C@@](C)(CO)C6[C@H](O)C[C@@]5(C)[C@]3(C)CC4)OC[C@H](O)[C@@H]2O)[C@H](O)[C@H](O)[C@H]1O[C@@H]1OC[C@@H](O)[C@H](O[C@@H]2OC[C@](O)(CO)[C@H]2O)[C@H]1O` (some centres undefined): -6.49. Regarding `C[C@@H]1O[C@@H](O[C@@H]2[C@@H](O)[C@H](OC(=O)[C@]34CCC(C)(C)CC3C3=CCC5[C@@]6(C)CC[C@H](OC7OC(CO)C(OC8OCC(O)C(O)C8O)C(O)C7O)C(C)(C)C6CC[C@@]5(C)[C@]3(C)CC4O)O[C@H]2CO)[C@H](O)[C@H](O)[C@H]1O[C@H]1OC[C@](O)(CO)[C@H]1O` (some centres undefined), the “cell shape (Z-score)” value is -11.6. In the case of `CC1(C)O[C@@H]2CC3C4CCC5=CC(=O)C=C[C@]5(C)[C@@]4(F)[C@@H](O)C[C@]3(C)[C@]2(C(=O)CO)O1` (some centres undefined), the “cell shape (Z-score)” value is -2.57. The figure for `CC(/C=C/C1(O)C(C)CC(O)CC1(C)C)OC1OC(CO)C(O)C(O)C1O` (centres undefined) is 0.819.
